Mito fusion act: blocks mitochondrial division or promotes mitochondrial fusion; Potency, µM (titrated, usually from 46.1 µM), actives largely listed as activators; actives 0.23% (n = 320,000); S. cerevisiae fusion-defective mutant growth rescue, CellTiterGlo 48 h; also: nearly all actives have a fitted effect of over 45% in size
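Temperature-sensitive fusion-defective S. cerevisiae (e.g. fzo1-1, mgm1-5) were grown with compound in YPEG medium (3% ethanol, 3% glycerol) for 48 hours at 37C. Growth rescue was measured as viability by CellTiterGlo luminescence after 10 minutes at ambient.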
KAT2A inh: inhibitors of human GCN5L2 histone acetyltransferase; actives 0.21% (n = 390,000); AID 504327; GCN5L2 HAT assay, ThioGlo1 CoA-SH fluorescence; Potency, µM (top dose mostly 58.9 µM), actives largely listed as inhibitors; Q92830
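qHTS, 1536-well. 20nM enzyme, pH 7.5 HEPES/EDTA/Tween-20 buffer; 15 min compound preinc., RT. Start: 75uM H3(1-25), 70uM AcCoA, 50uM ThioGlo1. Read Ex340/Em540 at t=0 (autofluorescence flag) and t=20 min.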
PLK1 PBD block: inhibitors of human PLK1 polo-box domain binding; P53350; Plk1 PBD binding of FITC phosphopeptide, fluorescence polarization; Potency, µM, most hits filed as inhibitors; actives 2.8% (n = 360,000); AID 720504; also: series mostly up to about 57 µM; nearly all actives have a fitted effect of over 65% in size
GLS inhibitor: blocks human kidney-isoform glutaminase activity; O94925; GLS enzymatic activity, qHTS titration; Potency, µM (highest dose often 45.5 µM), most hits filed as inhibitors; actives 0.21% (n = 410,000); AID 624170
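hKGA; 45 mM KH2PO4 pH 8.2 + 0.02% Tween-20; cpd via pin tool; 1 mM Gln soln; GluOx/HRP/Amplex Red; RT 30 min; fluor. t0 & final.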
VDR inh: vitamin D3 receptor (human) inhibition; P11473; VDR-SRC2-3 peptide fluorescence polarization, 2 h; Potency, µM, hits mostly inhibitors; actives 0.93% (n = 400,000); AID 504847
Target sequence (P11473 whole entry, looked up): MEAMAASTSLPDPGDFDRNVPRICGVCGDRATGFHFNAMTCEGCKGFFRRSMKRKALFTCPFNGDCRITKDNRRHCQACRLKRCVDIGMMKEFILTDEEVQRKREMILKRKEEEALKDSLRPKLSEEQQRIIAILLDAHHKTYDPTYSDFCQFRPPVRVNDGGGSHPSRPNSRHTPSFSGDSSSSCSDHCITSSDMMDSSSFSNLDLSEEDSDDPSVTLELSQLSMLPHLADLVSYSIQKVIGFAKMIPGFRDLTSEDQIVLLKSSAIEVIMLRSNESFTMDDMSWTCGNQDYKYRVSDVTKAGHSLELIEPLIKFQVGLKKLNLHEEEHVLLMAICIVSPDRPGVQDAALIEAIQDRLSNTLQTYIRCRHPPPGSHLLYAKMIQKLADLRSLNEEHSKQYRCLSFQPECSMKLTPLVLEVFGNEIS
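VDR–SRC2-3 interaction, FP format. Cmpds 23 nl via pintool, brief spin, 2 h ambient incubation.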
PKM2 activator: activators of human pyruvate kinase M2. purified PKM2, Kinase-Glo ATP luminescence, activation; response scale: 0% is enzyme alone, no compound. AID 1631. Potency, µM (series often up to 57.5 µM), usual class: activators. actives 0.34% (n = 260,000). P14618; also: nearly all actives have a fitted effect of over 55% in size
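ATP formation by purified human PK-M2, quantified via coupled luciferase luminescence after 1 h at room temperature with 0.1 mM ADP and 0.5 mM PEP final.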
Each line names hits and unclear results; the compound was inactive in the other large screens. Hits are enriched below; roughly 3.4% of the tested compounds scored in any of these assays. Calls follow the shape of the dose curve; as a rule, active = well fitted curve in the direction sought with a large enough effect; inconclusive = small, poorly fitted or top-dose-only effect, or another doubt; inactive = no such curve, though single readings can be large; an effect the other way counts as inactive or inconclusive.

CC1(C)CC(=O)C(C=NCCN2CCOCC2)=C(O)C1	none
O=C1NN(c2ccc(Cl)c(Cl)c2)C(=O)/C1=C/c1ccc(-c2ccccc2C(=O)O)o1	KAT2A inh inconclusive, PLK1 PBD block 18.9µM, GLS inhibitor 12.6µM, VDR inh 44.7µM (no result: PKM2 activator)
COc1ccc(OC)c(NC(=O)CSc2nnc(C3CCCCC3)n2-c2ccccc2)c1	PLK1 PBD block 27µM
CC(C)C[C@@H](CC(=O)N[C@@H](CCCN)CC(=O)N[C@@H]1CCCC[C@H]1C(=O)N[C@H](CC(=O)N[C@@H](CCC(=O)O)CC(=O)O)Cc1c[nH]c2ccccc12)NC(=O)[C@@H]1CNCC[C@H]1N	none (no result: Mito fusion act, KAT2A inh, PLK1 PBD block, GLS inhibitor, PKM2 activator)
C=CCN(Cc1ccc(OC)c(OC)c1)C(=O)c1cc2cc(F)ccc2[nH]1	none (no result: PKM2 activator)
O=C(O)/C=C/c1ccc(S(=O)(=O)NCc2cccnc2)cc1	PLK1 PBD block 24µM, VDR inh inconclusive
O=C(COc1ccc([N+](=O)[O-])cc1)Nc1ccc2c(c1)nc1n2CCOC1	PLK1 PBD block 3µM, GLS inhibitor inconclusive, VDR inh inconclusive (no result: PKM2 activator)
O=C(NC1CCCCCC1)C(=S)NCCc1ccccc1	PLK1 PBD block 11µM, VDR inh inconclusive
O=C(c1ccc(S(=O)(=O)Cc2cc(F)ccc2F)c([N+](=O)[O-])c1)N1CCCC1	PLK1 PBD block 11µM, VDR inh inconclusive
C[C@H](Oc1ccccc1)C(=O)N[C@@H]1C(=O)N2[C@@H]1SC(C)(C)[C@@H]2C(=O)O	none (no result: Mito fusion act, PLK1 PBD block, PKM2 activator)
COC(=O)Cn1c2ccc(F)cc2c2nc(C)sc21	PLK1 PBD block inconclusive, VDR inh 79µM
O=C(Nc1ncnc2c1ncn2[C@@H]1O[C@@H]2COP(=O)(O)O[C@H]2[C@H]1O)c1ccccc1	none (no result: Mito fusion act, PLK1 PBD block, GLS inhibitor, PKM2 activator)
Cc1ccc(C2=NN=C(NC(=O)C(F)(F)F)SC2)cc1	VDR inh 50µM
CC(=O)N1c2ccc(S(=O)(=O)N3CCCC3)cc2CC1C(=O)Nc1cc(C)cc(C)c1 (stereo not given)	none (no result: Mito fusion act, PKM2 activator)
COC1=C(Nc2ccc(C)cc2)C(=O)c2ccccc2C1=O	VDR inh inconclusive
CCc1cc(=O)oc2cc3occ(-c4ccc(OC)c(F)c4)c3cc12	Mito fusion act 16µM
O=C(O)C1CC(Br)C(Br)CC1C(=O)O (stereo not given)	none (no result: Mito fusion act, KAT2A inh, VDR inh, PKM2 activator)
COc1ccc2ccccc2c1/C=N/Nc1cccc(C(=O)O)c1	PLK1 PBD block inconclusive, GLS inhibitor 7.9µM (no result: PKM2 activator)
c1csc(-c2nn3c(Cn4cnc5ccccc54)nnc3s2)c1	PLK1 PBD block 21.2µM, PKM2 activator inconclusive
O=C(N/N=C/c1ccc(N2CCOCC2)cc1)c1ccccc1OCCOc1ccccc1	PLK1 PBD block 3µM, GLS inhibitor inconclusive, VDR inh inconclusive
C=CCOc1ccc(CNc2ccc3[nH]c(=O)[nH]c3c2)cc1	GLS inhibitor 11µM
CNS(=O)(=O)c1cccc(C(=O)OCC(=O)c2c(N)n(Cc3ccccc3)c(=O)n(C)c2=O)c1	none (no result: Mito fusion act, KAT2A inh, PKM2 activator)
CCOC(=O)Cc1csc(-n2sc3ccccc3c2=O)n1	PLK1 PBD block 3µM, GLS inhibitor inconclusive, VDR inh 16µM
O=C1NN(c2ccccc2)C(=O)/C1=C/c1ccc(-c2ccc(C(=O)O)cc2)o1	KAT2A inh inconclusive, PLK1 PBD block 21.2µM, GLS inhibitor 11.2µM, VDR inh inconclusive
CN1C(=O)C(C)(C)c2cc(S(=O)(=O)N3CCN(c4ccccc4F)CC3)ccc21	none
Cc1cc(C)c(S(=O)(=O)N2CCCC(C(=O)NC3CCCC3)C2)c(C)c1 (stereo not given)	none
Cc1ccc(N/N=C(\C#N)C(=O)c2ccsc2)cc1	none
O=C(O)c1ccccc1NS(=O)(=O)c1ccc(NNC(=S)Nc2ccc(OC(F)F)cc2)c([N+](=O)[O-])c1	KAT2A inh 22.4µM, PLK1 PBD block 10.6µM, GLS inhibitor inconclusive, VDR inh inconclusive
CCOc1ccccc1NC(=O)Cn1c(=O)oc2cc(Cl)ccc21	none (no result: PKM2 activator)
COC(=O)COc1ccc(C(C2C(=O)CC(C)(C)CC2=O)C2C(=O)CC(C)(C)CC2=O)cc1	PLK1 PBD block inconclusive, VDR inh 50µM (no result: PKM2 activator)
c1ccc(Cn2nnc3c(N4CCc5ccccc5C4)ncnc32)cc1	PKM2 activator 14.1µM
C[C@H](Cc1nc2c(cnn2-c2ccccc2Cl)c(=O)[nH]1)C(F)(F)F	VDR inh inconclusive (no result: Mito fusion act, PLK1 PBD block, GLS inhibitor, PKM2 activator)
Cc1nc(C)c(/C(O)=C\c2nc3ccc([N+](=O)[O-])cc3oc2=O)o1	GLS inhibitor 11.2µM
O=C(/C=C/Sc1ccccc1)c1ccccc1	PLK1 PBD block 13µM, GLS inhibitor inconclusive
COc1ccccc1N1C(=O)CC(N(O)c2ccccc2)C1=O (stereo not given)	GLS inhibitor 1.3µM, PKM2 activator inconclusive
Cc1ccc(NC(=S)NNC(=O)Nc2ccccc2)cc1	GLS inhibitor inconclusive
CC(=O)Oc1c(Br)cc(N(C(C)=O)S(=O)(=O)c2ccccc2)c2ccccc12	PLK1 PBD block 26.7µM
O=C(c1cnccn1)N1CCC2(CC1)CCN(c1cccc(-c3ccccc3)c1)CC2	none (no result: Mito fusion act, PLK1 PBD block, GLS inhibitor, PKM2 activator)
COc1cc(C(=O)Oc2c(Sc3ccc(C)cc3)c(C)nn2-c2ccccc2)cc(OC)c1OC	VDR inh inconclusive (no result: Mito fusion act, PLK1 PBD block, PKM2 activator)
CCOc1ccc(CCNC(=O)CCS(=O)(=O)c2ccc(C)cc2)cc1OCC	none (no result: PKM2 activator)
O=C(Nc1cc(Sc2ccccn2)cc([N+](=O)[O-])c1)c1ccc(Cl)cc1	none
CCN(CC)CCCNC(=O)CNC(=S)N(CCCN1CCOCC1)Cc1cccs1	PLK1 PBD block 19µM
O=C(NC1CCCCC1)C(c1cccnc1)N(CCc1ccccc1)C(=O)Cc1cccs1 (stereo not given)	PLK1 PBD block 27µM, VDR inh inconclusive
Cc1ccc(NC(=S)NNC(=S)Nc2ccc(C)cc2)cc1	PLK1 PBD block inconclusive, VDR inh 79µM (no result: Mito fusion act, KAT2A inh, PKM2 activator)
Cc1ccc(S(=O)(=O)N2[C@@H](c3ccccc3)C(C(=O)O)=CC[C@H]2c2ccc(C(C)C)cc2)cc1	PLK1 PBD block inconclusive (no result: PKM2 activator)
COCCCn1c(SCC(=O)NC(C)C)nnc1-c1ccccc1	PLK1 PBD block 7.5µM
CCCC[C@@H]1C[C@H]1C(NC(=O)c1ccco1)c1ccc(-c2ccccc2)cc1 (stereo not given in full)	none (no result: Mito fusion act, KAT2A inh, PLK1 PBD block, GLS inhibitor, VDR inh)
O=C(CCSc1nnc2ccccn12)Nc1ccc(F)cc1	none
CCc1cc(S(=O)(=O)N2CCN(C(=O)c3ccco3)CC2)ccc1OC	none
Cc1ccc(N2C(S)=C(C#N)C(=O)NC2c2ccco2)cc1 (stereo not given)	VDR inh 40µM
COc1ccc(-c2noc(C(C)n3nc(C)c([N+](=O)[O-])c3C)n2)cc1OC (stereo not given)	none
O=C(/C=C/c1ccccc1)CCN1CCOCC1	PLK1 PBD block 21µM, VDR inh 40µM (no result: Mito fusion act, KAT2A inh, PKM2 activator)
